Data as given in publication PMC4552634, “A New Set of Chemical Starting Points with Plasmodium falciparum Transmission-Blocking Potential for Antimalarial Drug Discovery” (PLoS ONE, 2015).
Where two headings read alike, the source gives them in different places. Among all 13,000 compounds or so, about 3,200 (25%) showed an effect of 50% or more. The list shows a part of the results.

Tested on: P. falciparum stage V gametocytes
Parameters: BacTiter-Glo ATP luminescence viability of purified stage V gametocytes in 384-well plates, per cent inhibition versus DMSO
Conditions: 48 h, 5 µM, inhibitor

SMILES | % Inhibition [%] | % Inhibition (% Inhibition) [%]
CCc1c(C)nc2nc(Cc3cccc(F)c3)nn2c1N1CCN(c2ccccn2)CC1 [TCMDC-124593] | 5.465 | –
CCCCCCCc1c(C)[nH]c2ccccc2c1=O [TCMDC-137425] | 37.94 | –
O=C(c1ccccc1)N(Cc1ccccc1-c1ccc(CNCCc2ccccc2)cc1)C1CCN(Cc2ccccc2)CC1 [TCMDC-140531] | 62.45 | –
c1ccc(CCNCc2ccc(-c3ccc(CNC4CCN(Cc5ccccc5)CC4)cc3)nc2)cc1 [TCMDC-141649] | 82.96 | –
Cc1cccc(OC2CCN(c3ncc(C(=O)NCCCN4CCCC4=O)cc3Cl)CC2)c1 [TCMDC-134057] | 81.53 | –
Cc1cc(NCCC(=O)Nc2ccccc2)nc(NCCOc2ccccc2)n1 [TCMDC-134878] | 88.65 | –
CN(c1cc(NC(=O)c2cccs2)ccn1)C1CCN(Cc2cccc(F)c2)CC1 [TCMDC-135010] | 5.779 | –
CC(C)CCN1CCC(Oc2ccc(NC(=O)c3ccc(F)cc3)cc2Cl)CC1 [TCMDC-133978] | 33.54 | –
COc1cc2c(cc1C(F)(F)F)N(C(=O)Nc1ccc(Br)cn1)CC2 [TCMDC-139015] | -19.75 | –
NC(=O)C1CCN(Cc2cccc(-c3cccc(-c4nc5ccc(F)cc5[nH]4)c3)c2)CC1 [TCMDC-132686] | -35.6 | –
COc1ccc(CNCCc2cccs2)cc1-c1ccc(S(=O)(=O)NCCN2CCCC2)s1 [TCMDC-132477] | 85.27 | –
CC(C)(CNC(=O)C1CCN(CCOc2ccc(F)c(F)c2)CC1)c1nc(-c2ccc(Cl)c(O)c2)c(-c2ccncc2)[nH]1 [TCMDC-141136] | -40.38 | –
CC[C@H]1CN2CC[C@H]1C[C@H]2[C@H](O)c1cc(N2CCCC(CO)C2)nc2ccc(OC)cc12 (stereo partly shown) [TCMDC-141417] | -19.77 | –
COc1ccccc1CCNc1ncc(F)c(N[C@@H](Cc2ccccc2)C(=O)NCCc2ccccc2)n1 [TCMDC-134948] | 4.371 | –
COc1cccc(Nc2nc(C)cc(NC3CCN(Cc4ccccc4)CC3)n2)c1 [TCMDC-134022] | -46.19 | –
COCCNCC(O)Cn1c2ccc(Cl)cc2c2cc(Cl)ccc21 (stereo not drawn) [TCMDC-123535] | 54.28 | –
N=C(N)Nc1ccc(Cc2ccc(NC(=N)N)cc2)cc1 [TCMDC-137917] | -14.93 | –
O=C(Nc1ccncc1)c1cn(-c2ccccc2)nc1-c1cccs1 [TCMDC-125605] | -55.62 | –
Nc1nccc2ccc(-c3ccncc3)cc12 [TCMDC-138929] | 32.25 | –
COc1cc2cc(Cc3cnc(N)nc3N)ccc2c(OC)c1OC [TCMDC-138023] | -6.286 | –
CC(=O)c1ccc(-c2cccc3c(CC(=O)Nc4ccc5nccc(N6CCN(C)CC6)c5c4)cccc23)cc1 [TCMDC-139271] | -10.77 | –
CCOC(=O)CCCCOc1c(OC)cc(Cc2cnc(N)nc2N)cc1OC [TCMDC-137291] | 2.332 | –
Nc1ccc(-c2ccc3ccnc(N)c3c2)cn1 [TCMDC-133428] | 40.89 | –
O=C(c1ccccc1F)N(Cc1ccc(Cl)cc1)c1ccccn1 [TCMDC-124909] | -19.06 | –
Cc1cc(NCCC(=O)Nc2ccccc2)nc(NCCc2cccnc2)n1 [TCMDC-134880] | 47.41 | –

SMILES | % Inhibition [%] | % Inhibition (% Inhibition) [%]
Cc1sc(C)c(C(F)(F)F)c1CNCCCNc1cc(=O)c2ccccc2[nH]1 [TCMDC-140766] | -57.97 | –
O=[N+]([O-])c1cccc(-c2ccc(C=NNc3cc(N4CCCC4)nc(N4CCCC4)n3)o2)c1 [TCMDC-124053] | 34.95 | –
Cc1cccn2c(=O)c3cc(C(=O)NCc4cccnc4)c(=N)n(CCc4ccccc4)c3nc12 [TCMDC-125663] | 86.68 | –
CC(CN1CCN(C)CC1)C(=O)Nc1ccc(-c2ccc(-c3nc4ccc(C(F)(F)F)cc4[nH]3)cc2)cc1 (stereo not drawn) [TCMDC-137153] | -5.664 | –
NC(=O)c1ccsc1NC(=O)CNC(c1ccc(F)cc1)c1cccs1 (stereo not shown) [TCMDC-125036] | 5.053 | –
CCCNCc1ccc(-c2ccc(CN(CCOC)C(=O)c3ccco3)cc2)nc1 [TCMDC-141535] | 89.84 | –
CNC(=O)c1cnc(Nc2ccc(N3CCOCC3)cc2)nc1Nc1cccc(OC)c1 [TCMDC-141386] | -63.88 | –
COc1ccc2ncc(F)c(CCN3CC[C@@H](CNCc4cc(C)c5c(c4)OCCO5)C3)c2n1 [TCMDC-136077] | 34.91 | –
CCCCCCCN1CCC(NC(=O)Nc2ccnc3ccc(OC)cc23)C(C(=O)OCC)C1.O=C(O)C(=O)O (stereo not shown) [TCMDC-139929] | -3.335 | –
CCn1cc(C=C2Oc3c(ccc(O)c3CN3CCCCC3)C2=O)c2ccccc21 [TCMDC-124888] | 37.53 | –
O=C(NCCCCN1CCC(c2ccc3c(c2OCCCO)CCCC3)CC1)c1ccc(-c2ccc(C(F)(F)F)cc2)cc1 [TCMDC-138743] | 141.9 | –
Nc1ccc(-c2csc(Nc3ccncc3)n2)cc1 [TCMDC-138715] | -22.32 | –
O=C(Nc1ccccc1F)NC1CCN(c2ccnc(Nc3ccc(F)cc3)n2)C1 (stereo not shown) [TCMDC-133603] | -76.2 | –
CC(C)c1ccc(CN2CCC(CNC(=O)c3cc(-c4ccccc4F)cs3)C2)cc1 (stereo not shown) [TCMDC-134436] | 107.7 | –
Cc1ccccc1C1CCN(c2ccc(C(=O)NC3CC3)cn2)CC1 [TCMDC-134592] | 24.07 | –
CC(C)(C)c1nn(-c2ccc(Cl)cc2)c2[nH]c(=O)c(CNCc3cccs3)cc12 [TCMDC-123908] | 55.18 | –
Clc1ccc2c(N3CCCNCC3)ccnc2c1 [TCMDC-124813] | -27.2 | –
OC(CNc1ccnc(Nc2cccc(Cl)c2)n1)c1cccc(F)c1 (stereo not shown) [TCMDC-136573] | -70.46 | –
OC(CNc1ccnc(Nc2ccc(Cl)cc2)n1)c1ccc(C(F)(F)F)cc1 (stereo not shown) [TCMDC-136597] | -19.72 | –
O=C(Nc1ccc(OC2CCN(Cc3ccsc3)CC2)c(Cl)c1)c1ccc(F)cc1 [TCMDC-134272] | -4.957 | –
CC(C)(C)c1ccc(NC(=O)c2cccc(CN3CCCN(Cc4ccc(F)cc4)CC3)c2)cc1 [TCMDC-135985] | -30.03 | –
CCOC(=O)c1nc2ccc(SC3CCCCC3)cn2c1Br [TCMDC-138030] | 0.4377 | –
Cc1ccccc1CNc1nccc(NCCC(=O)Nc2ccccc2)n1 [TCMDC-134913] | 50.88 | –
Cc1ccc(-c2ccc(NC(=O)N3CCc4cc(Br)c(N5CCN(C)CC5)cc43)cc2)cn1 [TCMDC-139294] | -24.43 | –
CC(C)(C)Nc1nc(Nc2cccc([N+](=O)[O-])c2)nc(-n2ccnc2)n1 [TCMDC-123695] | -24.43 | –

SMILES | % Inhibition [%] | % Inhibition (% Inhibition) [%]
O=C(Nc1ccc(C(F)(F)F)cc1)c1ccc(S(=O)(=O)NC2CCN(CC3CCCCC3)CC2)cc1 [TCMDC-133676] | -72.67 | –
C=C[C@H]1CN2CC[C@H]1C[C@H]2[C@H](O)c1ccnc2ccc(OC)cc12 [TCMDC-125479] | – | -1.021
COc1ccc(NC(=O)/C=C/c2cc(Br)ccc2F)cc1OCCN(C(C)C)C(C)C [TCMDC-140668] | -43.25 | –
CC(=O)Nc1cccc(C(=O)Nc2ccc(-c3cccc(-c4nc5ccc(F)cc5[nH]4)c3)cc2)c1 [TCMDC-132135] | -4.902 | –
Clc1cccc(C23N=C(Nc4nc5ccccc5[nH]4)NC2(c2ccccc2)NC(Nc2nc4ccccc4[nH]2)=N3)c1 (stereo not shown) [TCMDC-139089] | 3.895 | –
CC(=O)Nc1ccc(C(=O)Nc2ccc(-c3cccc(-c4nc5c(C)cccc5[nH]4)c3)cc2)cn1 [TCMDC-136831] | 74.93 | –
COc1ccc2ncc(F)c(NC(=O)C3CCC(NCc4cc5c(F)cccc5[nH]4)CC3)c2n1 (stereo not drawn) [TCMDC-136354] | -14.12 | –
O=c1cc(N2CCCNCC2)c(Cl)nn1Cc1ccc(NS(=O)(=O)c2ccc(Oc3ccccc3)cc2)cc1 [TCMDC-141692] | 2.781 | –
Cc1cc(=O)[nH]c(-n2nc(C)cc2NC(=O)C2(c3ccc(Cl)cc3)CCCC2)n1 [TCMDC-124943] | 43.65 | –
COc1ccc(NC(=O)C2c3ccccc3C(=O)N(CC(C)C)C2c2cccs2)cc1OC (stereo not drawn) [TCMDC-125289] | 95.75 | –
CC(=O)Nc1ccc(OCCCCN(Cc2ccccc2OC(F)(F)F)c2ccc(C(F)(F)F)c(C#N)c2)c(Cl)c1 [TCMDC-132788] | 39.51 | –
CCCCCN1CCC(NS(=O)(=O)c2cccc(C(=O)Nc3cccc(C(F)(F)F)c3)c2)C1 (stereo not shown) [TCMDC-132488] | -38 | –
O=C(NC1CC1)c1ccc(N2CCN(Cc3ccc(Cl)cc3)CC2)nc1 [TCMDC-134579] | -1.025 | –
CN(c1ccc(NC(=O)c2cccc(F)c2)cc1)C1CCCN(Cc2cccc(O)c2)C1 (stereo not drawn) [TCMDC-134957] | -38.33 | –
CON=C1CCC(Cn2ccnc2)(c2ccc(Cl)cc2Cl)CC1 (stereo not drawn) [TCMDC-132070] | -6.365 | –
Cc1[nH]c2ccccc2c1C1=CCN(CCCCCC23CCCc4cccc(c42)NC3=O)CC1 (stereo not shown) [TCMDC-140463] | -65.61 | –
Cc1cccc(CNc2nc(C)cc(N[C@@H](Cc3ccccc3)C(=O)NCc3cccc(F)c3)n2)c1 [TCMDC-134887] | 21.53 | –
OCC1CCN(Cc2ccc(-c3cccc(-c4nc5ccccc5[nH]4)c3)cc2)CC1 [TCMDC-132552] | 86.93 | –
O=C(Nc1ccc2c(c1)CNCC2)c1ccc(-c2ccc(Cl)cc2)cc1 [TCMDC-141479] | 71.62 | –
Nc1nc(N)c2c(CCc3ccc4ccccc4c3)cccc2n1 [TCMDC-141975] | -16.21 | –
O=C(NC1CCC(CN2CCC(c3c[nH]c4ccccc34)CC2)CC1)c1cc2ccccc2o1 (stereo not shown) [TCMDC-139764] | 94.95 | –
CCCCCCN1CCCN(Cc2ccc(C(=O)Nc3ccc(C(C)(C)C)cc3)cc2)CC1 [TCMDC-136446] | -5.342 | –
CC(=O)N(C)c1cccc(C(=O)Nc2cccc(-c3ccc(-c4nc5ccc(C(F)(F)F)cc5[nH]4)cc3)c2)c1 [TCMDC-137073] | 81.14 | –
